Consider 16 compounds from PubChem BioAssay (NCATS).

Assay [1] can be described thus: qHTS Assay for Identifying Gametocytocidal Compounds (AID 743244; active = well fitted curve in the direction sought with a large enough effect; an effect the other way counts as inactive or inconclusive; note: potency is the fitted concentration of half-maximal effect;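 for max response: % is set by controls: 0 for no effect and ±100 for the full control effect; actives lower the fluorescent signal which means gametocytes are killed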). The conditions noted are these: P. falciparum 3D7 stage III-V gametocytes, alamarBlue, 72 h; max response: stronger effect = lower value. Summed up: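 Stage III–V gametocytes of P. falciparum 3D7 were seeded at 20,000 cells/well onto pre-dispensed compounds. After 72 h, 37 °C, 5% CO2, alamarBlue was added for another 24 h.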
For orientation: In qHTS, concentration-response curves come from the screen itself.

Assay [2] is described as follows: qHTS profiling for inhibitors of Plasmodium falciparum (3D7) proliferation (AID 743322).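 Note: infected erythrocytes exposed to compound for 72 h before lysis; 100% = DMSO vehicle wells and 0% = 0.29 µM artemisinin.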 The conditions noted are these: P. falciparum 3D7 proliferation; at 28.7 µM (top of the series) unless noted. Summed up: (§1)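 Erythrocytes infected with P. falciparum (0.3% parasitemia, 2.5% hematocrit) incubated with compounds 72 h at 37 C, 5% CO2. Lysis with saponin/Triton buffer containing SYBR Green I, overnight at room temperature in the dark; DNA fluorescence (485/535 nm) normalised to 0.29 uM artemisinin and DMSO.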

Assay [3] can be described thus: qHTS profiling for inhibitors of Plasmodium falciparum (DD2) proliferation (AID 743323). The conditions noted are these: lower = more inhibition; at 28.7 µM (top of the series) unless noted. Summed up:
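SYBR Green fluorescence (ex 485, em 535 nm) of lysed cultures gives parasite DNA content; wells normalized to artemisinin (0.29 uM) and DMSO controls. Infected red cells: 0.3% parasitemia, 2.5% hematocrit, 72 h, 37 C.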

Assay [4] in a line: qHTS profiling for inhibitors of Plasmodium falciparum (HB3) proliferation (AID 743324; active = well fitted curve in the direction sought with a large enough effect; an effect the other way counts as inactive or inconclusive;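 note: 100% = DMSO vehicle wells and 0% = artemisinin-treated control wells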). The conditions noted are these: Plasmodium falciparum HB3 blood-stage proliferation; at 28.7 µM (top of the series) unless noted. Summed up: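 P. falciparum HB3 grown in erythrocytes (0.3% parasitemia, 2.5% hematocrit final) with compound for 72 h at 37 C, 5% CO2. Parasite DNA detected by SYBR Green after saponin/triton lysis overnight; normalized to 0.29 uM artemisinin and DMSO.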

A short description of assay [5]: qHTS profiling of the MIPE4 collection as inhibitors of Plasmodium falciparum (3D7) proliferation (AID 743344).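 Note: scaled between DMSO vehicle wells and 0.29 µM artemisinin as full inhibition.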 The conditions noted are these: P. falciparum 3D7 in erythrocytes, SYBR Green DNA fluorescence, 72 h; at 28.5 µM (top of the series). Summed up:
as §1

The nature of assay [6]: qHTS profiling of the MIPE4 collection as inhibitors of Plasmodium falciparum (DD2) proliferation (AID 743345). The conditions noted are these: P. falciparum Dd2 in erythrocytes, SYBR Green DNA, 72 h; at 28.5 µM (top of the series) unless noted. Summed up:
as §1

Assay [7] can be described thus: qHTS profiling of the MIPE4 collection as inhibitors of Plasmodium falciparum (DD2) proliferation (Rep 2) (AID 743346). The conditions noted are these: P. falciparum Dd2 in erythrocytes, SYBR Green DNA, 72 h; at 28.5 µM (top of the series). In a few lines:
as §1

A short description of assay [8]: qHTS profiling of the MIPE4 collection as inhibitors of Plasmodium falciparum (HB3) proliferation (AID 743347).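 Note: plate controls were DMSO vehicle wells for no effect and artemisinin wells for full effect.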 The conditions noted are these: P. falciparum HB3 in erythrocytes, SYBR Green DNA, 72 h; at 28.5 µM (top of the series). In a few lines: as §1

Results filed as inconclusive are left out. Active and inactive are the calls of the source. Unless noted, the rule behind the calls is not given here.

As for `Cc1nc(-c2ccc(-c3ccc(C(=O)N4CCc5cc6c(cc54)C4(CCN(C)CC4)CO6)cc3)c(C)c2)no1`, the max response in assay [1] was -4.85% (inactive). The remaining parasite growth % (stronger effect = lower value) in assay [2] worked out at 36.2%. The activity, percent of control in assay [3] amounted to 63.3%. The remaining proliferation (% of control), lower = more inhibition in assay [4] came to 17.2%. The compound also registered a parasite growth, % of DMSO control in assay [5] of 76%. Besides, in assay [6], the parasite growth remaining, % of DMSO control (lower = more inhibition) is 101%. For the same compound, in assay [7], the parasite growth, % of control (lower = inhibition) worked out at 77.5%.
As for `C=CCON=C(C[C@H]1O[C@@H]2O[C@]3(C)CC[C@@H]4[C@H](C)CC[C@@H]([C@H]1C)[C@@]24OO3)[C@H]1O[C@@H]2O[C@]3(C)CC[C@H]4[C@H](C)CC[C@@H]([C@@H]1C)[C@@]24OO3`, in assay [1], the Potency was 8.3 nM (active). For the same compound, the remaining parasite growth % (stronger effect = lower value) in assay [2] is -1.46%. In assay [3], the activity, percent of control amounted to 0.0103%. Further, the remaining proliferation (% of control), lower = more inhibition in assay [4] came out at 0.0213%. Besides, the parasite growth, % of DMSO control in assay [5] amounted to 21.6%. Moreover, the parasite growth remaining, % of DMSO control (lower = more inhibition) in assay [6] is 7.38%. Further, the parasite growth, % of control (lower = inhibition) in assay [7] was found to be 16.3%. The compound also came in with a growth, % of control in assay [8] of 64.2%.
For `CC[C@H](CO)Nc1nc(NCc2ccccc2)c2ncn(C(C)C)c2n1`, the remaining parasite growth % (stronger effect = lower value) in assay [2] worked out at 61.3%. The activity, percent of control in assay [3] was determined as 50.4%. For the same compound, the parasite growth remaining, % of DMSO control (lower = more inhibition) in assay [6] turned out to be 67.6%. Besides, the parasite growth, % of control (lower = inhibition) in assay [7] was 48%.
Take `CC1CC(C)C(=O)C(C(O)CC2CC(=O)NC(=O)C2)C1` (centres undefined): the Potency in assay [1] is 1520 nM (active). In addition, in assay [2], the remaining parasite growth % (stronger effect = lower value) was 0.131% [at 57.5 µM]. Also, in assay [3], the activity, percent of control is 0.244% [at 57.5 µM]. Moreover, in assay [4], the remaining proliferation (% of control), lower = more inhibition is -0.376% [at 57.5 µM].
In assay [5], `C[C@@]12OC(=O)[C@]1([C@@H](O)[C@@H]1C=CCCC1)NC(=O)[C@H]2CCCl` gave a parasite growth, % of DMSO control of 4.78%. Besides, in assay [6], the parasite growth remaining, % of DMSO control (lower = more inhibition) amounted to 7.57%. In addition, the parasite growth, % of control (lower = inhibition) in assay [7] is 10.7%.
With `O=c1cccc2n1CC1CNC[C@H]2C1`, in assay [5], the parasite growth, % of DMSO control worked out at 71.3%. In assay [6], the parasite growth remaining, % of DMSO control (lower = more inhibition) was determined as 90.9%. Further, the parasite growth, % of control (lower = inhibition) in assay [7] was found to be 53.7%.
The compound `C[C@H]1CCCC=CC2C[C@H](O)C[C@@H]2[C@H](O)C=CC(=O)O1` (some centres undefined) gave a parasite growth, % of DMSO control in assay [5] of 4.99%. Also, in assay [6], the parasite growth remaining, % of DMSO control (lower = more inhibition) turned out to be 9.17%. Moreover, the parasite growth, % of control (lower = inhibition) in assay [7] is 9.15%.
With `C1=CCOCc2cc(ccc2OCCN2CCCC2)Nc2nccc(n2)-c2cccc(c2)OCC1`, the remaining parasite growth % (stronger effect = lower value) in assay [2] stood at 105%. Besides, in assay [3], the activity, percent of control came out at 107%. For the same compound, the remaining proliferation (% of control), lower = more inhibition in assay [4] stood at 115%.
In assay [5], `CCNC(=O)C[C@@H]1N=C(c2ccc(Cl)cc2)c2cc(OC)ccc2-n2c(C)nnc21` came in with a parasite growth, % of DMSO control of 76.4%. Moreover, the parasite growth remaining, % of DMSO control (lower = more inhibition) in assay [6] came to 106%. The parasite growth, % of control (lower = inhibition) in assay [7] is 99.1%.
In the case of `O=C(Oc1ccc([N+](=O)[O-])cc1)N1CCC(C(O)(c2ccc3c(c2)OCO3)c2ccc3c(c2)OCO3)CC1`, the max response in assay [1] was -4.93% (inactive). Moreover, the remaining parasite growth % (stronger effect = lower value) in assay [2] came out at 26.6%. In assay [3], the activity, percent of control is 90.2%. Moreover, in assay [4], the remaining proliferation (% of control), lower = more inhibition is 75.8%. In assay [5], the parasite growth, % of DMSO control was 63%. The parasite growth remaining, % of DMSO control (lower = more inhibition) in assay [6] is 78.9%. For the same compound, the parasite growth, % of control (lower = inhibition) in assay [7] was 33.6%. Further, in assay [8], the growth, % of control stood at 77.1%.
`O=c1[nH]c2ccccc2n1C1CCN(Cc2ccc(-c3[nH]c4cc5ncnc5cc4nc3-c3ccccc3)cc2)CC1` gave a parasite growth, % of DMSO control in assay [5] of 4.63%. Besides, the parasite growth remaining, % of DMSO control (lower = more inhibition) in assay [6] was 6.7%. Also, the parasite growth, % of control (lower = inhibition) in assay [7] was determined as 14.2%.
In the case of `CC[C@@H](C(=O)O)C1CC[C@H](C)C([C@@H](C)[C@H](O)[C@H](C)C(=O)[C@H](CC)C2O[C@]3(C=C[C@@H](O)[C@]4(CC[C@@](C)(C5CC[C@](O)(CC)[C@H](C)O5)O4)O3)[C@H](C)C[C@@H]2C)O1` (some centres undefined), in assay [1], the Potency is 52.6 nM (active).
Turning to `O=C(O)c1ccc(O)c2ncc(N3CCOCC3)cc12`, in assay [1], the Potency is 9350 nM (active). Besides, in assay [3], the activity, percent of control is 35.5%. The remaining proliferation (% of control), lower = more inhibition in assay [4] was 35.5%. Further, in assay [6], the parasite growth remaining, % of DMSO control (lower = more inhibition) came to 37%.
Regarding `CN1CC[C@@H](c2c(O)cc(O)c3c(=O)cc(-c4ccccc4Cl)oc23)[C@@H](O)C1`, in assay [1], the max response was 13.4% (inactive).
As for `CC(=O)Nc1ccc(OC[C@](C)(O)C(=O)Nc2ccc([N+](=O)[O-])c(C(F)(F)F)c2)cc1`, the max response in assay [1] was 0.149% (inactive). In assay [2], the remaining parasite growth % (stronger effect = lower value) came to 102%. For the same compound, the activity, percent of control in assay [3] came out at 97.8%. Also, in assay [4], the remaining proliferation (% of control), lower = more inhibition stood at 71.3%. The compound further gave a parasite growth, % of DMSO control in assay [5] of 70.7%. The parasite growth remaining, % of DMSO control (lower = more inhibition) in assay [6] came to 88.6%. Further, the parasite growth, % of control (lower = inhibition) in assay [7] was determined as 88.3%.
With `CC(C)[C@H]1C(=O)N[C@H](CO)Cc2c[nH]c3cccc(c23)N1C`, the remaining parasite growth % (stronger effect = lower value) in assay [2] was 107%. In addition, the activity, percent of control in assay [3] is 97.3%. The remaining proliferation (% of control), lower = more inhibition in assay [4] was determined as 80%. Also, the parasite growth, % of DMSO control in assay [5] stood at 87.1%. For the same compound, the parasite growth remaining, % of DMSO control (lower = more inhibition) in assay [6] stood at 97.6%. Besides, in assay [7], the parasite growth, % of control (lower = inhibition) is 147%. In addition, the growth, % of control in assay [8] is 88.8%.
